We go through 37 compounds from PubChem BioAssay (NCATS).

Inconclusive results are not listed. A call without a number means that no potency is given here. The source made the active and inactive calls. Unless noted, calls come from the whole dose curve; as a rule, active = well fitted inhibition curve with a large enough effect; inconclusive = small, poorly fitted or top-dose-only effect; inactive = no such curve, though single readings can be large or run the other way.

The first experiment is described as follows: qHTS profiling of the MIPE4 collection as inhibitors of Plasmodium falciparum (HB3) proliferation (AID 743347; call rule not given here). The following applies: P. falciparum HB3 in erythrocytes, SYBR Green DNA, 72 h; at 28.5 µM (top of the series). In a few lines:
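Erythrocytes infected with P. falciparum (0.3% parasitemia, 2.5% hematocrit) incubated with compounds 72 h at 37 C, 5% CO2. Lysis with saponin/Triton buffer containing SYBR Green I, overnight at room temperature in the dark; DNA fluorescence (485/535 nm) normalised to 0.29 uM artemisinin and DMSO.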
In turn, `O=C1C(=O)c2ccccc2C(O)=C1C1CCC(c2ccc(Cl)cc2)CC1` (stereo not given) displayed a growth, % of control of 5.96%. Still for that read-out and setting: in the case of `NS(=O)(=O)Cc1noc2ccccc12` it was 106%; in that of `CCOC(=O)Nc1ccc2c(c1)N(C(=O)CCN1CCOCC1)c1ccccc1S2`, 41.6%.

The next experiment can be described thus: qHTS assay for measurement of the activity of small molecule inhibitors on Zika virus induced Caspase-3 activity in human iPSC derived neural progenitor cells (hNPCs) (AID 1224857). Note: nearly all actives have a fitted effect of over 65% in size. The following applies: hNPCs ZIKV-induced caspase-3/7, Caspase-Glo luminescence, 6 h; series mostly up to 45.7 µM. The method, boiled down: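 After overnight (16–20 h) culture at 350 cells/well, hNPCs get compound, then ZIKV 2 FFU/cell one hour later. Six hours on, Caspase-Glo 3/7 is added and luminescence measured.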
(In qHTS, concentration-response curves come from the screen itself.)
As to `Cc1c(-c2ccccc2)oc2c(C(=O)OCCN3CCCCC3)cccc2c1=O`, the Potency entry was “inactive”. Regarding `NC1CCN(c2nc3c(cc2F)c(=O)c(C(=O)O)cn3-c2ccc(F)cc2F)C1` (stereo not given), the Potency result is “inactive”. The same measure, in the same setting: as for `O=C(CCN1CCN2CCCC2C1)N1c2ccccc2Sc2ccc(Cl)cc21` (stereo not given), the entry is “inactive”. Same read-out and setting: as for `C=CCN1CCc2nc(N)sc2CC1`, the entry is “inactive”; as for `CC(=O)NO`, “inactive”. Still for that read-out and setting: as for `O[C@@H](c1cc(C(F)(F)F)nc2c(C(F)(F)F)cccc12)[C@H]1CCCCN1`, the entry is “inactive”. Take `COc1cc(C(=S)N2CCOCC2)ccc1O`: the Potency entry is “inactive”. Still for that read-out and setting: in the case of `CC(C)[N+](C)(C)CC(O)COc1cccc2ccccc12` (stereo not given) it was “inactive”. On the same count and under the same terms, in the case of `O=C1C(=O)c2ccccc2C(O)=C1C1CCC(c2ccc(Cl)cc2)CC1` (stereo not given) it was “inactive”. Still for that read-out and setting: as for `CCC(Cc1c(I)cc(I)c(N)c1I)C(=O)O` (stereo not given), the entry is “inactive”; as for `COc1ccc(CCN(C)CCCN2CCc3cc(OC)c(OC)cc3CC2=O)cc1OC`, “inactive”; as for `NS(=O)(=O)Cc1noc2ccccc12`, “inactive”. In the case of `CC(C)(C)NC[C@H](O)COc1cccc2c1CCCC2=O`, the Potency result was “inactive”. The same measure, in the same setting: as for `CCO[C@@H]1O[C@H](C(COCc2ccccc2)OCc2ccccc2)[C@H](OCc2ccccc2)[C@H]1O` (stereo not given in full), the entry is “inactive”. In the case of `Cc1ccccc1OCC(O)CO` (stereo not given), the Potency result was “inactive”.

Take `COc1cc(NS(=O)(=O)c2ccc(N)cc2)ncn1`: the Potency result was “inactive”.

As to `O=C(Nc1ccccc1)OCC(CN1CCCCC1)OC(=O)Nc1ccccc1` (stereo not given), the Potency result was “inactive”. Still for that read-out and setting: as for `C[N+]1(C)CCC(=C(c2ccccc2)c2ccccc2)CC1`, the entry is “inactive”. As for `NCc1ccccc1Sc1ccccc1CO`, the Potency entry is “inactive”.

As for `CC(=O)OCC1=C(C(=O)O)N2C(=O)[C@@H](NC(=O)CSc3ccncc3)[C@H]2SC1`, the Potency result is “inactive”. Regarding `CCN[C@@H]1C[C@H](N)[C@@H](OC2OC(CN)=CCC2N)[C@H](O)[C@H]1O[C@H]1OC[C@](C)(O)[C@H](NC)[C@H]1O` (stereo not given in full), the activity change, negative = inhibition is 22% [at 0.568 µM] (inactive). As to `CC[C@]12CCCN3CCc4c(n(c5ccccc45)C(=O)C1)[C@@H]32`, the Potency result is “inactive”. Consider `O=C1C(CCS(=O)c2ccccc2)C(=O)N(c2ccccc2)N1c1ccccc1` (stereo not given), for which the Potency entry was “inactive”. `CCOC(=O)Nc1ccc2c(c1)N(C(=O)CCN1CCOCC1)c1ccccc1S2`: the Potency entry is “inactive”. For the compound `CCc1oc2ccccc2c1C(=O)c1cc(I)c(O)c(I)c1`, the Potency entry was “inactive”.

In the case of `C[C@]12CCC(=O)C=C1C=C[C@@H]1[C@@H]2CC[C@@]2(C)[C@H]1CC[C@@]21CCC(=O)O1`, the Potency entry was “inactive”.

Consider `Nc1ccc(S(=O)(=O)NCc2ccccc2)cc1`, for which the Potency result was “inactive”. Still for that read-out and setting: in the case of `CC(CNC1CCCCC1)OC(=O)c1ccccc1` (stereo not given) it was “inactive”. Consider `Cc1cc(C)cc(OCC2CNC(=O)O2)c1` (stereo not given), for which the Potency entry is “inactive”. As to `CNCCCCOc1ccccc1Cc1ccccc1`, the Potency entry was “inactive”. On the same count and under the same terms, as for `CC1=C(C(=O)O)N2C(=O)[C@@H](NC(=O)[C@H](N)c3ccccc3)[C@H]2SC1`, the entry is “inactive”. As to `CCNC(=O)/C=C/c1cccc(Br)c1`, the Potency entry is “inactive”. With `Nc1ccc(S(=O)(=O)Nc2cnc3ccccc3n2)cc1`, the Potency result was “inactive”. Still for that read-out and setting: as for `CCOC(=O)[C@@](C)(N)Cc1ccc(O)c(O)c1`, the entry is “inactive”; as for `Cc1c[nH]c2ccccc12`, “inactive”.

Consider `CC(=O)Oc1ccc(C)cc1`, for which the Potency entry was “inactive”.

In the case of `Cc1cn([C@H]2C[C@H](F)[C@@H](CO)O2)c(=O)[nH]c1=O`, the Potency result was “inactive”.
